Experiment [1] deals with rat Peripheral-type Benzodiazepine Receptor (PBR), Tspo (gene 24230) (UniProt P16257). In words: NVS_MP_rPBR: NovaScreen (NVS) Membrane Protein Assay for rat Peripheral-type Benzodiazepine Receptor (PBR) (AID 2283335). The method, boiled down:
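Competitive displacement of specific radioligand from rat kidney membrane PBR, read by filtration and scintillation after 1 h. Compounds first tested at 25 uM in duplicate, then in concentration series; signal loss relative to DMSO.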

Experiment [2] in a line: CEETOX_H295R_11DCORT: CeeTox H295R High-throughput Steroidogenesis Assay for 11-Deoxycortisol (11DCORT) (AID 2283432; active = hit-call score of the fitted dose curve at least 0.9, where 1 is the maximum; inactive = score below 0.9;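 for AC50: 11-deoxycortisol secreted into the medium measured by LC-MS/MS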). To be noted: actives raise or lower the signal. The method, boiled down:
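Steroidogenesis in human H295R cells: 48 h chemical exposure after forskolin priming, 11-deoxycortisol measured by LC-MS/MS.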

Experiment [3] is described as follows: CEETOX_H295R_OHPREG: CeeTox H295R High-throughput Steroidogenesis Assay for OH-Pregnenolone (OHPREG) (AID 2283434; active = hit-call score of the fitted dose curve at least 0.9, where 1 is the maximum; inactive = score below 0.9). To be noted: actives raise or lower the signal. The method, boiled down:
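H295R, 10 uM forskolin pre-stim 48 h; test chemical 48 h, 0.1% DMSO final. MTBE extraction, reverse-phase C18 HPLC-ESI+ MS/MS of medium. Gain/loss vs DMSO; viability by MTT in same wells.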

The nature of experiment [4]: CEETOX_H295R_OHPROG: CeeTox H295R High-throughput Steroidogenesis Assay for OH-Progesterone (OHPROG) (AID 2283435; active = hit-call score of the fitted dose curve at least 0.9, where 1 is the maximum; inactive = score below 0.9;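 for AC50: 17alpha-hydroxyprogesterone secreted into medium measured by HPLC-MS/MS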). To be noted: actives raise or lower the signal. The method in brief: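 Medium steroid levels read by LC-MS/MS after 48 h chemical treatment (0.1% DMSO) of human adrenal H295R cells that had been forskolin-primed (10 uM, 48 h). Gain or loss fitted against DMSO; MTT cytotoxicity checked per well.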

Experiment [5] in a line: CEETOX_H295R_CORTIC: CeeTox H295R High-throughput Steroidogenesis Assay for Corticosterone (CORTIC) (AID 2283437; active = hit-call score of the fitted dose curve at least 0.9, where 1 is the maximum; inactive = score below 0.9;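 note: corticosterone secreted into medium quantified by mass spectrometry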). To be noted: actives raise or lower the signal. The method in brief:
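48 h forskolin (10 uM) prestim, then 48 h chemical exposure, final DMSO 0.1%. Readout: corticosterone in medium by LC-MS/MS after MTBE extraction. Gain/loss fit vs DMSO; MTT viability in same wells.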

Experiment [6] is described as follows: CEETOX_H295R_CORTISOL: CeeTox H295R High-throughput Steroidogenesis Assay for Cortisol (AID 2283438; active = hit-call score of the fitted dose curve at least 0.9, where 1 is the maximum; inactive = score below 0.9;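 note: cortisol secreted into medium quantified by LC-MS/MS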). To be noted: actives raise or lower the signal. The method in brief:
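Cortisol measured by HPLC-MS/MS after MTBE extraction of medium from H295R cells exposed 48 h to chemical (0.1% DMSO), following 48 h prestimulation with 10 uM forskolin. Viability assessed by MTT in the same wells.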

The nature of experiment [7]: CEETOX_H295R_DOC: CeeTox H295R High-throughput Steroidogenesis Assay for DOC (AID 2283439; active = hit-call score of the fitted dose curve at least 0.9, where 1 is the maximum; inactive = score below 0.9). To be noted: actives raise or lower the signal. The method, boiled down:
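11-Deoxycorticosterone quantified in medium by MTBE extraction and HPLC-MS/MS after 48 h chemical exposure (0.1% DMSO) of forskolin-primed (10 uM, 48 h) H295R cells. Same-well MTT viability; data fitted bidirectionally against DMSO.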

Experiment [8] in a line: CEETOX_H295R_PROG: CeeTox H295R High-throughput Steroidogenesis Assay for Progesterone (PROG) (AID 2283442; active = hit-call score of the fitted dose curve at least 0.9, where 1 is the maximum; inactive = score below 0.9;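 for AC50: human H295R adrenal cells primed with 10 µM forskolin before dosing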). To be noted: actives raise or lower the signal. The method, boiled down: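 H295R human adrenal cells were prestimulated with 10 uM forskolin for 48 h, then exposed to test chemical (0.1% DMSO final) for 48 h. Medium progesterone was MTBE-extracted and quantified by HPLC-MS/MS, with bidirectional fitting against DMSO.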

For experiment [9], the system named is Sodium/Iodide Symporter (NIS), SLC5A5 (gene 6528). Description: CPHEA_Stoker_NIS_Inhibition_RAIU: CPHEA's Radioactive Iodide Uptake (RAIU) Assay for Sodium/Iodide Symporter (NIS) Inhibition, Stoker and Laws Labs (AID 2283841). The method, boiled down:
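Test chemicals, six concentrations from 0.001 to 100uM in 0.5% DMSO, were co-incubated with carrier-free 125I (final 329pM) on hNIS-HEK293T-EPA monolayers in pH 7.4 HEPES-buffered HBSS. Plates stood 2 hours at room temperature, then were washed cold and counted.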

Experiment [10] is described as follows: CPHEA_Stoker_NIS_Cytotoxicity: Cytotoxicity Assessment for CPHEA's Radioactive Iodide Uptake (RAIU) Assay for Sodium/Iodide Symporter (NIS) Inhibition, Stoker and Laws Labs (AID 2283897). The method in brief:
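Viability in hNIS-HEK293T-EPA cells is scored as a drop in luciferase-detected ATP following 2-hour room-temperature exposure (0.001–100uM; triplicate wells, three cell passages), with DMSO as negative control.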

Experiment [11] is described as follows: CCTE_Padilla_ZF_Score.General: CCTE's 144 Hour Post-fertilization zebrafish Assay Score for General Malformation, Padilla Lab (AID 2284411; active = hit-call score of the fitted dose curve at least 0.9, where 1 is the maximum; inactive = score below 0.9). The method in brief:
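Malformation, death and hatching were scored at 6 dpf by two blinded observers under a stereo microscope. Embryos were dosed singly from 6-8 hpf in sealed plates of 10% Hanks' at 26C and rinsed on 5 dpf; DMSO baseline.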

Experiment [12] addresses human Phosphodiesterase 10 (PDE10), PDE10A (gene 10846) (UniProt Q9Y233). In words: NVS_ENZ_hPDE10: NovaScreen (NVS) Enzymatic Assay for human Phosphodiesterase 10 (PDE10) (AID 2283195). The method, boiled down: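 Biochemical single-readout PDE10A assay, cell-free, extracted protein. Compounds first screened at 25 uM in duplicate, hits then titrated to 50 uM max. Activity measured after 1 h; loss-of-signal fitted against DMSO negative control.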

Experiment [13] addresses Peroxisome proliferator-activated receptor gamma (Homo sapiens) (UniProt P37231). Description: NVS_NR_hPPARg: NovaScreen (NVS) Nuclear Receptor Binding Assay for human Peroxisome Proliferator-activated Receptor gamma (PPARg) (AID 2283370). The method, boiled down:
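Cell-free binding to extracted PPARg protein, read by fluorescence polarization 2 h after dosing; loss of signal relative to DMSO baseline marks displacement. Primary screen in duplicate at 25 uM, actives retested in concentration series.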

Experiment [14] has the same target. In words: OT_PPARg_PPARgSRC1_0480: Odyssey Thera (OT) 8-hour Protein-Complementation Assay for Peroxisome Proliferator-activated Receptor Gamma / SRC-1 Co-activator (AID 2283387).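 Note: nuclear to cytoplasmic split Venus YFP fluorescence ratio reporting PPARg SRC-1 interaction.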 The method, boiled down: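 Split-YFP (IFP1/IFP2) PPARg/SRC-1 reporter, HEK293T, 37 °C, 5% CO2; 8 h compound; formaldehyde fix + Draq5; high-content imaging, N/C ratio, ≥350 cells/image, positive direction vs DMSO.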

Experiment [15] addresses Bile acid receptor (Homo sapiens) (UniProt Q96RI1). Description: OT_FXR_FXRSRC1_0480: Odyssey Thera (OT) 8-hour HEK293T Protein-Complementation Assay for Farnesoid X receptor/SRC-1 Co-activator (AID 2283383). The method, boiled down:
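Binding of FXR to coactivator SRC-1 was read as fluorescence from a reconstituted split reporter in HEK293T cells, 8 h after chemical addition. Only increases in signal versus DMSO were fit.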

Experiment [16] concerns the target Nuclear receptor subfamily 1 group I member 2 (Homo sapiens) (UniProt O75469). In words: NVS_NR_hPXR: NovaScreen (NVS) Nuclear Receptor Binding Assay for human Pregnane X Receptor (PXR) (AID 2283365).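 Note: a drop in FRET signal versus DMSO baseline means the compound binds.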 The method, boiled down: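 Cell-free binding assay with extracted human PXR protein, read by TR-FRET 2 h after dosing; loss of signal relative to DMSO baseline indicates binding. Primary screen at 25 uM in duplicate, actives retested in concentration series.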

Experiment [17] deals with Nucleoli Translocation, AR (gene 367) (UniProt P10275). Description: UPITT_HCI_U2OS_AR_TIF2_Nucleoli_Antagonist: University of Pittsburgh U2OS Androgen Receptor-Transcriptional Intermediary Factor 2 (AR-TIF2) Antagonism High Content Imaging Assay for Nucleoli Translocation (AID 2283997). The method, boiled down: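 Compounds are added at 20 uM final concentration in 0.2% DMSO to U2OS cells carrying AR-RFP and TIF2-GFP fusions. Nucleolar AR-RFP fluorescence is then quantified by automated imaging. Antagonism is fitted positively against DHT baseline.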
Sequence of Nucleoli Translocation, AR (gene 367) (P10275 whole entry, looked up, the tested form may be a part): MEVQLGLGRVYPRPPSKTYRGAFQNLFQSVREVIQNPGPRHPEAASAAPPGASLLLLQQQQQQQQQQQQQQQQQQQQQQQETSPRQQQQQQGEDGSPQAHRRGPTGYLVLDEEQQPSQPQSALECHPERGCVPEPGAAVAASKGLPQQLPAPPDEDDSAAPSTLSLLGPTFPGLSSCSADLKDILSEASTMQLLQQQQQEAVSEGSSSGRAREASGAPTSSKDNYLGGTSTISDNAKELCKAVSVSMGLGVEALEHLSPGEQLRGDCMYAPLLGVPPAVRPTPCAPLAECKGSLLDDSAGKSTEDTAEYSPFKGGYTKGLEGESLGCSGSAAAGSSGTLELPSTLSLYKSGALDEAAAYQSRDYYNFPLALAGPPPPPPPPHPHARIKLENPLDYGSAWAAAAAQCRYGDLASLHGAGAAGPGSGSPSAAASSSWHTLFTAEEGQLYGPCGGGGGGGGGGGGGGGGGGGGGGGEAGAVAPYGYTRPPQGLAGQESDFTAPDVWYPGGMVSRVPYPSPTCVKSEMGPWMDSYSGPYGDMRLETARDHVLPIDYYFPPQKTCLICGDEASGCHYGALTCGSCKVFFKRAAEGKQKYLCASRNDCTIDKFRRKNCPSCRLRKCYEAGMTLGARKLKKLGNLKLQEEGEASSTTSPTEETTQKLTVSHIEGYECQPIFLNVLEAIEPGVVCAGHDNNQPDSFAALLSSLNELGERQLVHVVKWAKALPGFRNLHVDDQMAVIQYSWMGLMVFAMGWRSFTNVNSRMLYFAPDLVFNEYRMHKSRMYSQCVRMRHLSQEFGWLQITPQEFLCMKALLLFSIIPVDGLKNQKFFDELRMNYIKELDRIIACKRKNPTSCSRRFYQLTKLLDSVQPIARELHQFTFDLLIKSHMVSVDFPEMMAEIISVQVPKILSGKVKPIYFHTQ

In experiment [18] the test system is Thyroperoxidase (TPO), gene 54314. In words: CCTE_Simmons_AUR_rTPO: CCTE's Amplex UltraRed Assay for Thyroperoxidase (TPO) Inhibition, Simmons Lab (AID 2283662). The method, boiled down: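 Endpoint is decreased Amplex UltraRed fluorescence after a 30-min, 37C reaction of rat thyroid microsomes with 300 uM H2O2. Eight test concentrations (5 nM–87.5 uM final) in 0.5% DMSO, three biological replicates each.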

Experiment [19] is described as follows: CCTE_Simmons_CellTiterGLO_HEK293T: Viability Assessment in CCTE's Assays for Thyroperoxidase (TPO) Inhibition, Simmons Lab (AID 2283665). The method in brief: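 Luciferase-coupled ATP content after 24 h exposure gives viability; 8-point series from 5 nM to 87.5 uM final in 0.5% DMSO. Human HEK293T cells, 1% FBS medium, three biological replicates, dichlone positive control.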
On the technique in general: Cellular ATP, detected with luciferase, serves as a proxy for viable cell number.

The target of experiment [20] is Luciferin 4-monooxygenase (Photinus pyralis) (UniProt P08659). In words: CCTE_Simmons_QuantiLum_inhib_2: CCTE's Firefly Luciferase Inhibition Assay, Simmons Lab (AID 2283767). The method, boiled down: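 Eight test concentrations, 5 nM up to 87.5 uM final, preincubated 30min at 37C in the dark with purified luciferase (0.5% DMSO final). Detection reagent (150uM D-luciferin, 147uM dATP, 75uM CoA, pH 7.8) injected per well before kinetic luminescence read; three replicates.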
Sequence of Luciferin 4-monooxygenase (Photinus pyralis) (P08659 whole entry, looked up): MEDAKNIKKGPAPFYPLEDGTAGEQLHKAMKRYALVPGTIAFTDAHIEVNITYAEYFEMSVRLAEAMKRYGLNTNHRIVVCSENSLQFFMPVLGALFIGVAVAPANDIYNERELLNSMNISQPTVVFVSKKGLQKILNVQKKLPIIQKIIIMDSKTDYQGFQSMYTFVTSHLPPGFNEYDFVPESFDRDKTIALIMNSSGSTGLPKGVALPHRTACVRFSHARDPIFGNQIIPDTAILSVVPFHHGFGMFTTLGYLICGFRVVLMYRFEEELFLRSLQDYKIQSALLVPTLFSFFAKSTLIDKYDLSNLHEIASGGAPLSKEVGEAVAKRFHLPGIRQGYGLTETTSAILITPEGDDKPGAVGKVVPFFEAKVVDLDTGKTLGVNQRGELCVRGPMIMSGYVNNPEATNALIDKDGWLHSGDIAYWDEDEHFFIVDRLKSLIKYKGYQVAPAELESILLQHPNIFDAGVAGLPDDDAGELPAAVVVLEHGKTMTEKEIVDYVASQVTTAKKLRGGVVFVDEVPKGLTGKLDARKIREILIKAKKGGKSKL

Where “and” joins values, the source holds several entries; their conditions need not be identical. Equal entries are not always repeated. Records with an inconclusive call do not appear. Calls of active or inactive are those of the source. Rule for the calls, unless noted: active = hit-call score of the fitted dose curve at least 0.9, where 1 is the maximum; inconclusive = response in the unintended direction; inactive = score below 0.9.

Sequence of Nuclear receptor subfamily 1 group I member 2 (Homo sapiens) (O75469 whole entry, looked up): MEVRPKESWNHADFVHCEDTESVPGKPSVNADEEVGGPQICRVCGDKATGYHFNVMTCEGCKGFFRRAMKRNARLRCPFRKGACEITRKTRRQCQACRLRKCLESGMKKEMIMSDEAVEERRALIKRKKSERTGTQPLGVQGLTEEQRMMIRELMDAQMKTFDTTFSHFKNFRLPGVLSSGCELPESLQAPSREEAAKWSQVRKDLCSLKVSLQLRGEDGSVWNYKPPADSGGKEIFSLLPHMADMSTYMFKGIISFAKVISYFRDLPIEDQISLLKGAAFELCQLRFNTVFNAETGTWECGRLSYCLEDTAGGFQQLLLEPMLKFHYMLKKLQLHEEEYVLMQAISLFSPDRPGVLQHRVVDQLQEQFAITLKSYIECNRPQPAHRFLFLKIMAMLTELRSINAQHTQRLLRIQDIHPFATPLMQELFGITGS
Sequence of human Phosphodiesterase 10 (PDE10), PDE10A (gene 10846) (Q9Y233 whole entry, looked up): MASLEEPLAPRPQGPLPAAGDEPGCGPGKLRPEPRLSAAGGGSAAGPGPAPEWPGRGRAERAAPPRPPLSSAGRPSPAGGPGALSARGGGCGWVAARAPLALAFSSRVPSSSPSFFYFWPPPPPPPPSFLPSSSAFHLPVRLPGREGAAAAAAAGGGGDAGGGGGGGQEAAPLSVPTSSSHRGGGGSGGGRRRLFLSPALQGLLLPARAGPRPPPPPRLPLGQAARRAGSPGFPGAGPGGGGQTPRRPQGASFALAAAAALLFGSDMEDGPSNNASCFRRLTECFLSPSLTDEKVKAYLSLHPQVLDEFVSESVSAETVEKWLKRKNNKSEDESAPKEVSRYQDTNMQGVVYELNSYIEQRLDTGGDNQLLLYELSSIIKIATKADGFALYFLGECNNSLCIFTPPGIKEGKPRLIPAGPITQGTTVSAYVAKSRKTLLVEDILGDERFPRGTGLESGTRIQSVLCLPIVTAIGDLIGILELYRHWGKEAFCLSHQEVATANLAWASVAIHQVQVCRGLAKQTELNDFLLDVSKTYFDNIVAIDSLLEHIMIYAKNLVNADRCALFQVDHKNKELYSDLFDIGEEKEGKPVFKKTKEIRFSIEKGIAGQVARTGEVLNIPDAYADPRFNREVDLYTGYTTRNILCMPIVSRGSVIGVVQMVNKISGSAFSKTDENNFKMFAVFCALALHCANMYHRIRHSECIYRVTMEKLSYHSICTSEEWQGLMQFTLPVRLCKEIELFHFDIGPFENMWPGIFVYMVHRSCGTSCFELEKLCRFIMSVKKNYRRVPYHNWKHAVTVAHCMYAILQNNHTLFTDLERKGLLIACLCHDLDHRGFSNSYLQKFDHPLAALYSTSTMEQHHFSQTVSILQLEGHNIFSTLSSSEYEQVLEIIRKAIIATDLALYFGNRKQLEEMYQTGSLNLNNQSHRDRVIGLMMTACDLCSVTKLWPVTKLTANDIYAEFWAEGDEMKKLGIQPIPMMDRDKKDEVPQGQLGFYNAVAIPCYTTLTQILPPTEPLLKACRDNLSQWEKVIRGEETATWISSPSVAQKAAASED
Sequence of Bile acid receptor (Homo sapiens) (Q96RI1 whole entry, looked up): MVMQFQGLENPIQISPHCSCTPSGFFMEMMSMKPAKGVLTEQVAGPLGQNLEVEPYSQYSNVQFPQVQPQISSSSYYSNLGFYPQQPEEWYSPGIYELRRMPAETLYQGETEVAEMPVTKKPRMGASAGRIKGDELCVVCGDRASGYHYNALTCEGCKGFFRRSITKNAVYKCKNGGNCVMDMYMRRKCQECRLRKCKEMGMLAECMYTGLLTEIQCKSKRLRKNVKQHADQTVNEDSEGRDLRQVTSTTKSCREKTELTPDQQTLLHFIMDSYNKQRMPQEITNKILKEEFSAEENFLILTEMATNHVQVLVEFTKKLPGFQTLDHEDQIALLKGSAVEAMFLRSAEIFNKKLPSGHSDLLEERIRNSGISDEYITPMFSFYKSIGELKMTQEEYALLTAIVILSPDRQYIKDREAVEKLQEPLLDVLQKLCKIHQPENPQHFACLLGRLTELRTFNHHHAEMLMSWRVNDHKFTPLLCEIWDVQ
Sequence of Peroxisome proliferator-activated receptor gamma (Homo sapiens) (P37231 whole entry, looked up): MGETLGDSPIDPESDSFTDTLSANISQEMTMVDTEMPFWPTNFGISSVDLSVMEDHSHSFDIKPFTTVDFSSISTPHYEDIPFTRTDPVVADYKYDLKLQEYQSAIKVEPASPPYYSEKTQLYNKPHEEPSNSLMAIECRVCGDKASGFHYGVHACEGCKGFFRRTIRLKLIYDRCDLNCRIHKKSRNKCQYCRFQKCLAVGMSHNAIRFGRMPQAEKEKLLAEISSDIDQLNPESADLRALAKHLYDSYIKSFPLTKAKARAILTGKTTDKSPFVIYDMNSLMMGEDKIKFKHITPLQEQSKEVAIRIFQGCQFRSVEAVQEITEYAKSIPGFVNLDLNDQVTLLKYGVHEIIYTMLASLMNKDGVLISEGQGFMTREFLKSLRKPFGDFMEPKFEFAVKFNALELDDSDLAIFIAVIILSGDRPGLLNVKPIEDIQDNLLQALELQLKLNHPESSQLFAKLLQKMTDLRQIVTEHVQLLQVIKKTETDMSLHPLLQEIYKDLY
Sequence of rat Peripheral-type Benzodiazepine Receptor (PBR), Tspo (gene 24230) (P16257 whole entry, looked up): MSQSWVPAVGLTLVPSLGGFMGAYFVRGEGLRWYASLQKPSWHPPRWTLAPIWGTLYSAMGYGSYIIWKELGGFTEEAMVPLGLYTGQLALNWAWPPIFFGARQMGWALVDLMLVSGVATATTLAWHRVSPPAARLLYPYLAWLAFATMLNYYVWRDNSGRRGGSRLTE

As usually defined, the AC50 is the midpoint of the concentration-response curve, whichever way the signal moves. With `Cc1ccc(OP(=O)(Oc2ccc(C)cc2)Oc2ccc(C)cc2)cc1` (tested in a mixture with another compound), the AC50 in experiment [1] was 150 nM (active) and 5.34 µM (active); in experiment [11], 2.6 µM (active). Besides, the compound was called inactive in experiment [2], in [3], in [4], in experiment [5], in [6] and in experiment [7]. Besides, the compound was called inactive in [8], in experiment [9] and in experiment [10].
As for `O=[N+]([O-])C=Cc1ccccc1`, the call in [12] was inactive. Also, in experiment [11], the AC50 was 2.31 µM (active).
Consider `CC(=O)C=Cc1ccccc1`, for which the call in experiment [13] and in experiment [14] was inactive.
With `O=C1Nc2ccc(Cl)cc2C(c2ccccc2)=NC1O` (stereo unspecified), the compound was called inactive in [15], in experiment [14], in [9] and in experiment [10].
Take `Clc1ccc(-c2ccccc2)cc1`: in experiment [12], the call was inactive.
For `CN(C)C(=O)C(c1ccccc1)c1ccccc1`, the result in experiment [16] was inactive.
For `O=C(NC(=O)c1c(F)cccc1F)Nc1ccc(Oc2ccc(C(F)(F)F)cc2Cl)cc1F`, the compound was called inactive in experiment [16]. Moreover, the concentration at half-maximal activity (AC50) in [15] was 56.3 µM (active); in experiment [3] it was 12.4 µM (active); in experiment [4], 1.37 µM (active); in experiment [8] it was 1.28 µM (active).
For `Cc1ccc(C)c2ccccc12`, the outcome in experiment [16], in experiment [15] and in experiment [17] was inactive.
Regarding `C=CC(=O)OCCO`, the result in experiment [2], in [3], in [4], in experiment [5], in [6] and in [7] was inactive. For the same compound, the concentration at half-maximal activity (AC50) in experiment [8] is 5.27 µM (active).
For `O=C=Nc1ccccc1`, the result in [14], in experiment [4], in [18], in [19] and in experiment [20] was inactive. Also, the values for the AC50 in experiment [3] and in experiment [8] were 0.499 µM (active) and 0.492 µM (active), respectively.
In the case of `Cc1cc(C)c(C2=C(OC(=O)CC(C)(C)C)C3(CCCC3)OC2=O)c(C)c1`, the result in experiment [16], in [13], in experiment [15], in [5] and in experiment [7] was inactive. In addition, the AC50 in [2] was 72.4 µM (active); in experiment [6] it was 69.2 µM (active).
For `COC(C)(C)CCC[C@H](C)C/C=C/C(C)=C/C(=O)OC(C)C`, the call in experiment [12] was inactive.

Values taken from PubChem BioAssay (EPA / NIEHS).
